{
  "source": "the supplement of paper PMC12819154",
  "about": "“High-throughput peptide-centric local stability assay extends protein–ligand identification to membrane proteins, tissues and bacteria” (Nature Structural & Molecular Biology, 2025);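 further: lysate desalted by size exclusion to strip endogenous ATP, peptide intensities built from DIA-NN precursor signals, and peptides missing any value discarded before comparison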",
  "data": [
    {"compound": "Nc1ncnc2c1ncn2[C@@H]1O[C@H](COP(=O)(O)OP(=O)(O)OP(=O)(O)O)[C@@H](O)[C@H]1O [adenosine 5'-triphosphate]", "assay": "log2 fold change of tryptic peptide abundance, ligand vs vehicle (limited proteolysis) (log2 ratio); higher = more trypsin-susceptible (destabilized)", "conditions": "ligand concentration: 5 mM; sample: E. coli desalted lysate; replicate design: treated before aliquoting", "protocol": "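HT-PELSA: desalted E. coli K-12 BW25113 lysate (with 12 mM MgCl2) incubated with 5 mM ATP (pH 7) or water for 30 min at 25 C, then a 4 min trypsin pulse at 22 C. Peptides were quantified by DIA-MS (4 replicates). Value is the peptide log2 fold change (treated/control); negative = stabilized. Scale: negative = ligand-stabilized region.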", "values": [
      {"target": "UniProt P39099 (peptide sequence: SRIATTEPGTK, peptide start residue: 330)", "log2 fold change": 0.877},
      {"target": "UniProt P28630 (peptide sequence: LSLLWPDGK, peptide start residue: 188)", "sequence (P28630 whole entry)": "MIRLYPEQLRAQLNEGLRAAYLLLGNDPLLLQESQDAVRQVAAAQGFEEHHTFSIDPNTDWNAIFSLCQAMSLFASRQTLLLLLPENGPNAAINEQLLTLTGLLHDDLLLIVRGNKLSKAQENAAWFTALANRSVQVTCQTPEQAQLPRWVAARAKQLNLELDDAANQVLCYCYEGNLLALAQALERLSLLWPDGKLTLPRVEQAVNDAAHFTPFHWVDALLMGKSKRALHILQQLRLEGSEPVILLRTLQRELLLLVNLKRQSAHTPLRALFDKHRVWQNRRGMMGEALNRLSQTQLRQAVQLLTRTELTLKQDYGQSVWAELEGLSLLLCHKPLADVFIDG", "log2 fold change": -0.437},
      {"target": "UniProt P37636 (peptide sequence: QDYDTAR, peptide start residue: 137)", "log2 fold change": 0.264},
      {"target": "UniProt P75974 (peptide sequence: LIEDGTQR, peptide start residue: 178)", "log2 fold change": 0.336},
      {"target": "UniProt P78067 (peptide sequence: WGHAGSDSTHMEDFHNPDGTMR, peptide start residue: 340)", "log2 fold change": -0.858},
      {"target": "UniProt P42589 (peptide sequence: TVVVLCNLQK, peptide start residue: 62)", "sequence (P42589 whole entry)": "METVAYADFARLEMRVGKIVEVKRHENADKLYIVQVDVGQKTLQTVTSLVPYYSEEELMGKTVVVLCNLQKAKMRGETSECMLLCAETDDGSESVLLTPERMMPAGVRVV", "log2 fold change": -0.415},
      {"target": "UniProt P07395 (peptide sequence: GKGVAEGYK, peptide start residue: 746)", "sequence (P07395 whole entry)": "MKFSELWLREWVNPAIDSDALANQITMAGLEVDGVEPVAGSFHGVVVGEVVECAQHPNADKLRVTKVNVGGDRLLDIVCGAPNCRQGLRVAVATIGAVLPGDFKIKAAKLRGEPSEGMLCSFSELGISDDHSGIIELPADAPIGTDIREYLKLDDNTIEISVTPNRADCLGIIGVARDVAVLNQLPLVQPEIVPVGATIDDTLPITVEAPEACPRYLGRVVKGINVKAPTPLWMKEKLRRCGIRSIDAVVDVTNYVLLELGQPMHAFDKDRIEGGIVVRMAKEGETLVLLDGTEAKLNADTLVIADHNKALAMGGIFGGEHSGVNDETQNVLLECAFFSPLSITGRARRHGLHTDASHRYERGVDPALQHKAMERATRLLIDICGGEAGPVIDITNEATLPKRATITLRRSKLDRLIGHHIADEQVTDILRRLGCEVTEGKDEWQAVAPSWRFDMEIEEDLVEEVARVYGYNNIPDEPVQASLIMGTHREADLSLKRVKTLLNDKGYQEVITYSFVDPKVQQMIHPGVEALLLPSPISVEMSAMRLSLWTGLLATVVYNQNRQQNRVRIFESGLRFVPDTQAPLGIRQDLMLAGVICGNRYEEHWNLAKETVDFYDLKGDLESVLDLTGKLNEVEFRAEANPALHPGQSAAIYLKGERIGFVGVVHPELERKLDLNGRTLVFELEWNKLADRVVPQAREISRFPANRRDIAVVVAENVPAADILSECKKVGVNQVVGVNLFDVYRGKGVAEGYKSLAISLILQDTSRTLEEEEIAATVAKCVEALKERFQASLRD", "log2 fold change": -0.76},
      {"target": "UniProt P39274 (peptide sequence: FYINDKQGK, peptide start residue: 10)", "log2 fold change": 0.423},
      {"target": "UniProt P56580 (peptide sequence: KIVYITAGTRPAIVDK, peptide start residue: 26)", "log2 fold change": 1.13},
      {"target": "UniProt P08179 (peptide sequence: MHENAAWLDGQR, peptide start residue: 191)", "log2 fold change": -0.588},
      {"target": "UniProt P77307 (peptide sequence: HQLVVTQLK, peptide start residue: 249)", "log2 fold change": -0.533},
      {"target": "UniProt P09029 (peptide sequence: DVFPIIADR, peptide start residue: 72)", "log2 fold change": -2.73},
      {"target": "UniProt P07648 (peptide sequence: VKAHLTCLHTR, peptide start residue: 776)", "log2 fold change": 1.26},
      {"target": "UniProt P78061 (peptide sequence: FCHVYHACK, peptide start residue: 441)", "sequence (P78061 whole entry)": "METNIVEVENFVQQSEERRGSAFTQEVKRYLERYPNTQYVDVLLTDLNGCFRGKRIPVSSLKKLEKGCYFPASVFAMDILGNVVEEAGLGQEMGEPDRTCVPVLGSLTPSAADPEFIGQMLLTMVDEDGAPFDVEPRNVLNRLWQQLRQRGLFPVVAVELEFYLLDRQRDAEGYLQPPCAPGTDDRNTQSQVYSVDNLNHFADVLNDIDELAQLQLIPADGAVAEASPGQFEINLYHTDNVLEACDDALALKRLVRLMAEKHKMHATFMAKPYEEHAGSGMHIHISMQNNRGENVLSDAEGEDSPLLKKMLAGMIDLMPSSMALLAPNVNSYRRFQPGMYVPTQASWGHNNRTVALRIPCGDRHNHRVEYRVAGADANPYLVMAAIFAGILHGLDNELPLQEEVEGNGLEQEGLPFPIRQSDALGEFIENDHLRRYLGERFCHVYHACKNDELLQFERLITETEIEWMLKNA", "log2 fold change": -1.83},
      {"target": "UniProt P76177 (peptide sequence: KRIVQSPDVIPADSEAGR, peptide start residue: 179)", "log2 fold change": 2.16},
      {"target": "UniProt P36547 (peptide sequence: TANLHHLYHEPLPENLK, peptide start residue: 6)", "log2 fold change": -0.813},
      {"target": "UniProt P77610 (peptide sequence: WLNAHEEGYHK, peptide start residue: 18)", "log2 fold change": -0.358},
      {"target": "UniProt P11664 (peptide sequence: GAPETFDVAK, peptide start residue: 101)", "log2 fold change": -1.46},
      {"target": "UniProt P45541 (peptide sequence: TGMFTCGHQR, peptide start residue: 3)", "sequence (P45541 whole entry)": "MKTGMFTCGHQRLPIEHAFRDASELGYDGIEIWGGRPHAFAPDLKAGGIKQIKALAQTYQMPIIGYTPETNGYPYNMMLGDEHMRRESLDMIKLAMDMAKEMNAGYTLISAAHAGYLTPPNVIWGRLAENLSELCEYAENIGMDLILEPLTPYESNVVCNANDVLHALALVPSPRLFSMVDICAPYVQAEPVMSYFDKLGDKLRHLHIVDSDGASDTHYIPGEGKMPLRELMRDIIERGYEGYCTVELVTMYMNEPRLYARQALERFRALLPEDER", "log2 fold change": -1.14},
      {"target": "UniProt Q46851 (peptide sequence: YLNGIPQDSR, peptide start residue: 234)", "log2 fold change": -0.438},
      {"target": "UniProt P36929 (peptide sequence: VYDNLKR, peptide start residue: 286)", "sequence (P36929 whole entry)": "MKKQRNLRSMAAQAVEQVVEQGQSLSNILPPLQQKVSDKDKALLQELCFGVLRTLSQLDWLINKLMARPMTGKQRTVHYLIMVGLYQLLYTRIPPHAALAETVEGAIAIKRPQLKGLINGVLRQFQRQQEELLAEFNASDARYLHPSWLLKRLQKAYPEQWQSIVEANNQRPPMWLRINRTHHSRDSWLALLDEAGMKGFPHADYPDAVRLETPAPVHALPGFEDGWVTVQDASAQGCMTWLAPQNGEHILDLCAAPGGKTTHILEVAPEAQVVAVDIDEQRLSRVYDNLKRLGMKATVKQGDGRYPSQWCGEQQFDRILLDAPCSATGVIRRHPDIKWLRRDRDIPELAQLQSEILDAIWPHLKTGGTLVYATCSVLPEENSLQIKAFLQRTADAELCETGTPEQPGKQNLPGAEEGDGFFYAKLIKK", "log2 fold change": -1.2},
      {"target": "UniProt P23840 (peptide sequence: HFIPVLTR, peptide start residue: 38)", "sequence (P23840 whole entry)": "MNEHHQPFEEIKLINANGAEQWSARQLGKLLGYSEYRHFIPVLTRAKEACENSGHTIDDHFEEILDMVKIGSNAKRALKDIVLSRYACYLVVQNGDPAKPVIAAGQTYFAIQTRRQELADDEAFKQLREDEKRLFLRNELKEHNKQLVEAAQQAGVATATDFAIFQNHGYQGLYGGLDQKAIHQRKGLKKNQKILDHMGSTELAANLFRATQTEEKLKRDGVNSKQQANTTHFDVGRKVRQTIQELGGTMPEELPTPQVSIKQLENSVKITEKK", "log2 fold change": 0.387},
      {"target": "UniProt P21865 (peptide sequence: AIEHFFR, peptide start residue: 205)", "log2 fold change": 0.436},
      {"target": "UniProt P02359 (peptide sequence: FVNILMVDGK, peptide start residue: 26)", "log2 fold change": 0.921},
      {"target": "UniProt P36771 (peptide sequence: AGLGVTARPVEMMSPDLR, peptide start residue: 231)", "sequence (P36771 whole entry)": "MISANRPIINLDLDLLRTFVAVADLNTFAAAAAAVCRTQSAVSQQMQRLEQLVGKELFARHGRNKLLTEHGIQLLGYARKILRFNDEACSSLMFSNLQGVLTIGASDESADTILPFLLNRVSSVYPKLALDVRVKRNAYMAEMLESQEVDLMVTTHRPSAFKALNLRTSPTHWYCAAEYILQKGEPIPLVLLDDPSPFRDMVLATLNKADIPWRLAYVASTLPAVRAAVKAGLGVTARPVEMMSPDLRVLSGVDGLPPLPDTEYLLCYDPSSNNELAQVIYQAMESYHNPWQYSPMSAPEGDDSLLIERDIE", "log2 fold change": 0.543},
      {"target": "UniProt P32131 (peptide sequence: QQHKADQYLDALEQEIVHR, peptide start residue: 78)", "log2 fold change": 1.02},
      {"target": "UniProt P37744 (peptide sequence: KGFIDVEQVRK, peptide start residue: 261)", "log2 fold change": -0.836},
      {"target": "UniProt P13458 (peptide sequence: NQPDGNLQVPR, peptide start residue: 103)", "log2 fold change": -0.895},
      {"target": "UniProt P27300 (peptide sequence: SVDAVIVNGGVPR, peptide start residue: 190)", "sequence (P27300 whole entry)": "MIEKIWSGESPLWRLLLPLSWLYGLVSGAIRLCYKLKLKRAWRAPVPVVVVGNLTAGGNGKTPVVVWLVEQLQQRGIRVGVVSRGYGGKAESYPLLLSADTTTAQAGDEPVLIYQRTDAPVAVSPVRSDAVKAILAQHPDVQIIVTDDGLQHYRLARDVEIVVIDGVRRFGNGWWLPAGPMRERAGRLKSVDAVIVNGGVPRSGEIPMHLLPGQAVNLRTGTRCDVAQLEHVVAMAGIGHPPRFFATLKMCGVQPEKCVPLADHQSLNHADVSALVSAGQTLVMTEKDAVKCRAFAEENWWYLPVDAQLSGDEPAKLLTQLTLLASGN", "log2 fold change": -2.1},
      {"target": "UniProt P15047 (peptide sequence: IGMSAYGASK, peptide start residue: 139)", "sequence (P15047 whole entry)": "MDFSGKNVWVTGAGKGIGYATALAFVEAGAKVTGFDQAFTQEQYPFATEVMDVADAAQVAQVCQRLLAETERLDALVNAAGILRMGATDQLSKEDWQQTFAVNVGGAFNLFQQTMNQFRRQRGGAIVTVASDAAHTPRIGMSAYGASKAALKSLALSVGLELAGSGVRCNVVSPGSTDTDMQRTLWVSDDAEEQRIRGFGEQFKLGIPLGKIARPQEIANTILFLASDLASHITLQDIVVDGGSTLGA", "log2 fold change": -1.47},
      {"target": "UniProt P39177 (peptide sequence: FEEHLQHEAQER, peptide start residue: 58)", "sequence (P39177 whole entry)": "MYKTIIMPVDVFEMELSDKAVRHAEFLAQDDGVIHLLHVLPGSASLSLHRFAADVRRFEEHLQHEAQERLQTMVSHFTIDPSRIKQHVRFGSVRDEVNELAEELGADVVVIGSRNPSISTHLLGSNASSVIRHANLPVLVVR", "log2 fold change": -2.59},
      {"target": "UniProt P76256 (peptide sequence: DENGIWHGEETEAVLKPEIVHER, peptide start residue: 130)", "sequence (P76256 whole entry)": "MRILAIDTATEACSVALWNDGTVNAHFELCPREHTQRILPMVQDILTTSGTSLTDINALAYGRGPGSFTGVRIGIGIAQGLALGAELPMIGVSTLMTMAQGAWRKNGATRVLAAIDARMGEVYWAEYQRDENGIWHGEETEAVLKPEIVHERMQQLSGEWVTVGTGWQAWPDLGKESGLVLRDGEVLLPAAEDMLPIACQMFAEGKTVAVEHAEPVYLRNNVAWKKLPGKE", "log2 fold change": -0.588},
      {"target": "UniProt P30750 (peptide sequence: TVFGNVALPLELDNTPKDEVKR, peptide start residue: 98)", "log2 fold change": 0.668},
      {"target": "UniProt P52598 (peptide sequence: SCVGEAAATMLR, peptide start residue: 151)", "log2 fold change": -0.421},
      {"target": "UniProt P37647 (peptide sequence: LTGGSAEDAAK, peptide start residue: 275)", "sequence (P37647 whole entry)": "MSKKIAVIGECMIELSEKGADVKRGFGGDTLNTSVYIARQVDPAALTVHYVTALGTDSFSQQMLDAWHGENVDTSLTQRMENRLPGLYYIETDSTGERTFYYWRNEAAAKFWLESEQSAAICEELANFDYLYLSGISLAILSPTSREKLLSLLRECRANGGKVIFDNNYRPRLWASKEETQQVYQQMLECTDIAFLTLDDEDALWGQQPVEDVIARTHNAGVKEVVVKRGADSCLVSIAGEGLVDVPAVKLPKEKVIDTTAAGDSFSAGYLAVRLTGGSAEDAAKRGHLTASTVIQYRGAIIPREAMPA", "log2 fold change": -1.34},
      {"target": "UniProt P37747 (peptide sequence: DKDSLASK, peptide start residue: 216)", "sequence (P37747 whole entry)": "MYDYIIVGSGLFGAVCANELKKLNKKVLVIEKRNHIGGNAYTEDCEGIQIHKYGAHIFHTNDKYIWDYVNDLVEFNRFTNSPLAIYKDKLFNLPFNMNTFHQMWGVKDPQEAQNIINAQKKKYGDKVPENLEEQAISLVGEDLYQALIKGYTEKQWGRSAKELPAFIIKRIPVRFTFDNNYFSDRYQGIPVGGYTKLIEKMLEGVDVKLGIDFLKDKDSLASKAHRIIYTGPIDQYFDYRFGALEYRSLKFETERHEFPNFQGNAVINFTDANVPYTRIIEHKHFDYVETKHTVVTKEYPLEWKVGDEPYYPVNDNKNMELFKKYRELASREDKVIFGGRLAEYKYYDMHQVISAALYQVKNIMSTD", "log2 fold change": -0.827},
      {"target": "UniProt P76543 (peptide sequence: NSQLGWCR, peptide start residue: 147)", "log2 fold change": -0.802},
      {"target": "UniProt P61517 (peptide sequence: DLDVTATNR, peptide start residue: 190)", "sequence (P61517 whole entry)": "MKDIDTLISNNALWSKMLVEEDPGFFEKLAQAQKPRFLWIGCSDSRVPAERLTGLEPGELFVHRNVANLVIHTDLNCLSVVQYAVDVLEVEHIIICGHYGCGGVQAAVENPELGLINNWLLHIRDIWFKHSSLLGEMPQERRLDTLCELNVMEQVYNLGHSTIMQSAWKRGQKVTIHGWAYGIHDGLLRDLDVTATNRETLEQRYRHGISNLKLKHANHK", "log2 fold change": 0.547},
      {"target": "UniProt P35340 (peptide sequence: MTLTEIVAKIDTGAEKR, peptide start residue: 186)", "log2 fold change": 1.22},
      {"target": "UniProt P75828 (peptide sequence: YLDIINR, peptide start residue: 246)", "log2 fold change": -2.12}
    ]}
  ]
}
